Only some compounds are listed: those with a hit (about 2% of all), similar ones and a draw of the others.
S1P1 agonist – S1P1 (human) receptor agonism; S1P1 agonist cell-based reporter assay; activation, % at 4.5 µM; 16,000 tested, 1.5% active; in the data active means activation above about 80%
TLR4 MyD88 blk – TLR4-MyD88 interaction inhibition. O00206. Cell-based TLR4-MyD88 binding inhibition assay. inhibition, % at 10 µM. 16,000 tested, 0.06% active; in the data active means inhibition above about 45%
OPRK1 antag MB – OPRK1 (human) antagonism, Maybridge screen; P41145; 16,000 tested, 0.4% active; AID 652031; inhibition, % at 9 µM; OPRK1 cells, antagonist mode, fluorescence readout; in the data active means inhibition above about 50%
Active calls of the source: *; . = no result given.

SMILES	S1P1 agonist	TLR4 MyD88 blk	OPRK1 antag MB
c1ccc(-c2nc(-c3ccc(-c4ccon4)s3)no2)cc1	87.2*	-5.4	2.2
CCCc1c(C(=O)Nc2ncn[nH]2)cnn1-c1ccccc1	13.7	-0.9	9.4
O=c1c(N2CCCCC2)c(N2CCCCC2)c1=O	-13.5	-2.8	-10.0
O=C1CNC(=S)N1Cc1ccccn1	-8.5	5.2	6.6
N#CC(CO)Cc1cc([N+](=O)[O-])ccc1N1CCCCC1 (centres undefined)	94.9*	1.3	-16.4
O=[N+]([O-])c1cccc(C2Oc3ccccc3C3CC(c4ccccc4)=NN32)c1 (centres undefined)	-4.6	-4.2	1.5
O=C(O)Cc1csc2ccccc12	2.1	-4.7	-3.6
COc1ccc(C(=O)/C(=N\O)c2ccccc2)cc1	-3.3	16.2	4.2
Cc1cc(C(=O)Nc2ccc(N3CCOCC3)cc2)nn1C	1.0	-1.8	-4.9
CC(=O)Nc1ccc(NC(=O)Nc2ccccc2)cc1	-2.1	-1.6	0.5
Clc1ccc2c(Nc3ccc4c(c3)OCO4)ccnc2c1	25.5	.	51.4*
[N-]=C=N[n+]1ccc2ccccc2c1C(=O)c1ccc(Cl)cc1	5.9	5.2	-13.5
Cc1cc(S(=O)(=O)NCc2nn(-c3ccccc3)nc2C)c(C)s1	-19.5	-2.8	15.6
O=C(Oc1cccc2c1CCC2=O)c1ccccc1	0.2	1.2	18.8
COc1ccc(Oc2ccc([N+](=O)[O-])cc2)cc1	2.8	1.1	10.5
O=C1NC(=S)S/C1=C\c1cc([N+](=O)[O-])ccc1Sc1ccc(C(F)(F)F)cn1	108.1*	0.3	11.7
CCC/C(O)=C(\C=N\c1ccc(C(=O)OC)o1)C(=O)OCC	82.7*	1.3	-5.4
S=C(NCc1cccs1)NC1CC1	0.7	-3.8	2.3
S=C(SCc1ncon1)N1CCOCC1	6.3	7.7	4.2
COc1ccc(CCNC(C#N)c2ccco2)cc1OC (centres undefined)	105.0*	3.9	13.1
O=S(=O)(NC1CCCc2ccccc21)c1ccccc1 (centres undefined)	-10.3	3.4	-19.5
Cc1nc2cc([N+](=O)[O-])c([N+](=O)[O-])cc2n1C	-8.7	9.2	4.7
OCCCNNC(=S)Nc1ccc(Cl)cc1Cl	8.6	2.0	24.5
Cn1c2c(c3ccccc31)C(=O)C(Cn1ccnc1)CC2 (centres undefined)	-2.3	-1.4	-8.2
O=C(OC1CCSC1)c1cc(C(F)(F)F)cc(C(F)(F)F)c1 (centres undefined)	120.1*	12.4	7.3
SMILES	S1P1 agonist	TLR4 MyD88 blk	OPRK1 antag MB
Cc1cc(C(=O)N2CCN(C(c3ccccc3)c3ccccc3)CC2)nn1C	43.1	4.6	-15.2
CCOC(=O)COc1ccccc1CS(=O)(=O)c1ccc(Cl)cc1	-18.6	3.9	3.5
FC(F)(F)c1cc(-c2ccc(-c3ccn[nH]3)o2)cc(C(F)(F)F)c1	101.8*	1.5	-1.0
O=C(NCCCn1cccc1)c1c(F)cccc1F	1.2	2.5	-14.8
N#Cc1cccnc1NNC(=O)COCC(=O)O	-12.0	3.2	82.8*
COC(=O)c1sccc1Oc1ccc(C(F)(F)F)cc1NS(=O)(=O)c1ccc(Cl)cc1	28.1	-0.7	17.3
Nc1nc(-c2ccc3c(c2)CCC3)cc(C(F)(F)F)n1	83.0*	-2.4	9.0
O=C1CN(c2ccccc2)C(=O)N1c1ccccc1	-2.8	4.9	-9.3
COc1ccc(Oc2ccc([N+](=O)[O-])c(Oc3ccc(OC)cc3)n2)cc1	88.1*	-1.7	1.8
N#Cc1c(NCc2cccs2)ccc([N+](=O)[O-])c1NCc1cccs1	18.5	9.3	-20.2
CCCc1c(C(=O)Nc2ccc3ccccc3n2)cnn1-c1ccccc1	96.1*	1.1	-8.1
C#CC(CC)(CC)N=Cc1cc(Br)ccc1OCC	122.7*	15.6	-5.4
O=C(Nc1ccc(Cl)cc1)c1csc([N+](=O)[O-])c1	12.2	0.0	14.4
O=C1CCC2=C(CCCC2)N1c1ccccc1	1.9	45.2*	8.5
Cn1c(-c2ncc(C(F)(F)F)cc2Cl)n[nH]c1=S	92.9*	-4.7	14.6
O=C(NNC(=O)C(F)(F)F)c1ccc[nH]1	-0.8	-2.2	52.2*
Cc1cc(-c2noc(-c3ccccc3)n2)no1	-6.7	3.9	29.7
Cc1nc(C)c(-c2ccn[nH]2)o1	1.2	14.8	39.9
COc1ccc(CCN2C(=O)CSC2=Nc2ccc(C(C)C)cc2)cc1OC	108.2*	-0.8	-55.8
CSc1nc(/C=N/c2nc(C)cc(C)n2)c(O)n1Cc1cccc(Cl)c1	102.7*	2.0	-18.6
CCOC(=O)CC(=O)c1cccc([N+](=O)[O-])c1	13.0	-2.3	11.9
O=[N+]([O-])c1ccc(SC2=NCCS2)nc1	29.5	-0.6	24.8
O=C(Nc1ccc(-c2cnco2)cc1)c1csc([N+](=O)[O-])c1	104.7*	6.3	2.6
CC(=O)Oc1ccccc1/C=C1/N=C(c2cccc([N+](=O)[O-])c2)OC1=O	-10.4	-3.1	3.1
O=C(Nc1ccccc1)Nc1ccccc1Sc1nccc(C(F)(F)F)n1	3.4	-2.6	-29.4
SMILES	S1P1 agonist	TLR4 MyD88 blk	OPRK1 antag MB
Clc1ccc2c(c1)c1cc(Cl)ccc1n2CN1CCCCC1	-0.6	5.4	-26.8
O=[N+]([O-])c1cc(-c2nc(-c3ccccn3)no2)cs1	-6.8	-2.3	16.2
CCOc1ccccc1/C=N/NC(=O)N/N=C/c1ccccc1OCC	-28.5	4.4	9.9
N#C/C(=C\Nc1cccnc1)S(=O)(=O)c1ccc(Cl)cc1	-13.5	7.9	0.8
CCOC(=O)CN(C=NC#N)c1ccc(OC)cc1	3.1	5.9	-1.3
Cc1c(-c2nc(-c3ccc(C(C)(C)C)cc3)no2)n(C)oc1=O	95.4*	2.3	12.1
O=S(=O)(NCCc1ccccn1)c1ccc(S(=O)(=O)N2CCOCC2)cc1	-8.1	-0.8	-2.2
COc1cccc(C(=O)CSc2nsc(SCC(=O)c3cccc(OC)c3)c2C#N)c1	-5.7	-4.7	5.8
CCOC(=O)/C(C#N)=C/c1ccc(OC)c(OC)c1	-3.6	-12.1	16.0
CSC(=S)Nc1ccc(F)cc1F	-4.1	-2.2	11.8
O=C(N/N=C/c1ccccc1O)c1ccccc1Oc1ccccc1	-2.4	-4.6	-18.0
c1ccc(-c2[nH]c3ccccc3c2-c2ccccc2)cc1	-13.8	-5.2	13.5
O=C(NNC(=O)c1ccc[nH]1)c1cccc(C(F)(F)F)c1	3.4	9.1	-5.3
N#C/C(=C\Nc1cc(C(F)(F)F)cc(C(F)(F)F)c1)S(=O)(=O)c1ccc(Cl)cc1	86.6*	-3.8	27.5
N#Cc1cccnc1NNC(=O)c1nccnc1C(=O)O	0.0	13.5	25.8
Nc1nc(-c2ccc3c(c2)OCCCO3)cc(C(F)(F)F)n1	76.5	4.1	-2.0
O=[N+]([O-])c1ccc(C2=NN(c3ccccc3)C(c3ccco3)C2)cc1 (centres undefined)	74.5	70.4*	86.6*
CC(=O)Nc1onc(C)c1-c1nc(-c2ccc(Cl)cc2Cl)cs1	-4.1	6.3	50.5*
O=[N+]([O-])c1cc(/C=N/N=C/c2csc([N+](=O)[O-])c2)cs1	0.3	2.0	15.8
COc1ccc(C(C)=O)cc1COc1cc(C)nc2ccc(Cl)cc12	-12.6	2.3	-0.8
O=c1c2cccc3cccc(sc4cccc5cccc1c54)c32	4.0	-6.4	-18.6
Cn1nc(C(C)(C)C)cc1C(=O)Nc1cccnc1	-16.1	-5.9	-19.1
CN1c2ccccc2C(=O)/C(=C\Nc2ccccn2)S1(=O)=O	2.7	-3.0	-5.2

Screening results from PubChem.
